Measured values reported in PubChem BioAssay (NCI).
This is part of a sample that, as a whole, favours compounds with a hit. Of some 83,000 tested, about 20% had one in any assay.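 Growth was measured after 48 h exposure to one concentration of compound in 96-well plates. Values under 10 count as active.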 Values without a mark were called inactive. Activity calls are given as the source filed them.

Key:
Assay in all cases: NCI-60 one-dose screen, 48 h (100 = growth as untreated, 0 = no growth, -100 = all killed)
Settings in all cases: 10 µM unless noted
[1] = system: DU-145 prostate
[2] = system: K-562 leukemia
[3] = system: MALME-3M melanoma
[4] = system: MDA-MB-231 breast
[5] = system: RXF 393 renal
[6] = system: SF-268 CNS
[7] = system: SF-295 CNS
[8] = system: SF-539 CNS
[9] = system: UACC-257 melanoma
[10] = system: M14 melanoma
[11] = system: HCT-15 colon
[12] = system: HT29 colon
[13] = system: SNB-75 CNS
[14] = system: SNB-19 CNS
[15] = system: U251 CNS
[16] = system: PC-3 prostate
[17] = system: SK-MEL-5 melanoma
[18] = system: UACC-62 melanoma
[19] = system: LOX IMVI melanoma
[20] = system: SK-MEL-28 melanoma

SMILES | growth [1] [%] | growth [2] | growth [3] | growth [4] | growth [5] | growth [6] [%] | growth [7] | growth [8] [%] | growth [9] | growth [10] [%] | growth [11] [%] | growth [12] | growth [13] [%] | growth [14] [%] | growth [15] | growth [16] | growth [17] | growth [18] | growth [19] | growth [20] [%]
C=C(C[n+]1ccccc1)[C@@H]1CC[C@]2(C(=O)OC)CC[C@]3(C)[C@H](CC[C@@H]4[C@@]5(C)CCC(=O)C(C)(C)[C@@H]5CC[C@]43C)[C@@H]12 | 101 | 57.8% | 75.2% | 85.9% | 99% | 90.3 | 103% | 93.7 | 53.4% | 87 | 104 | 78% | 83.9 | 73.8 | 82.8% | 68% | 80.2% | 51.8% | 93.7% | 69
Cc1ccc(C2(C)NC(=O)N(CC(=O)Nc3cccc(C)c3)C2=O)cc1 (stereo not given) | 110 | 112% | 100% | 99.4% | 101% | 104 | 107% | 103 | 101% | 110 | 94.4 | 96.6% | 77.1 | 102 | 99.1% | 60.1% | 98.3% | 84% | 96.3% | 107
CCOC(=O)/C=C1\S/C(=N\Nc2cc(=O)[nH]c3ccc(OC)cc23)N(c2ccccc2)C1=O | 98.6 | 86.5% | 101% | 107% | 111% | 101 | 102% | 97.4 | 102% | 99.9 | 93.3 | 108% | 91.1 | 95 | 92.9% | 99.3% | 103% | 100% | 97.3% | 108
Cc1[nH]c(C(=O)Nc2ccccc2OC2CCNC2)c(Cl)c1Cl (stereo not given) | 93.5 | 52.2% | 97.5% | 54.4% | 76.8% | 75.7 | 95.5% | 85.6 | 107% | 98.5 | 77.7 | 77.8% | 65.2 | 85.3 | 64.4% | 80.2% | 85.8% | 68.1% | 30.7% | 106
CC(C)n1cc(C2=C(c3cccc4ccccc34)C(=O)NC2=O)c2cc(Br)ccc21 | 71 | 34.8% | 122% | 91.2% | 24.4% | 67.5 | 63.9% | 60.9 | 111% | 76.1 | 43.1 | 43.1% | 38.6 | 82.6 | 60.4% | 57.8% | -0.736% (active) | 60% | 1.07% (active) | 90.7
CC(C)C(=O)Nc1ncc(C(=O)NCCN(Cc2ccccc2)C(=O)c2ccc(S(=O)(=O)Nc3ccccc3)cc2)s1 | 109 | 98.4% | 111% | 96.5% | 95% | 89.5 | 100% | 89.3 | 105% | 101 | 96.6 | 104% | 78.3 | 97.1 | 97.4% | 94.3% | 90.8% | 89.6% | 104% | 98.4
Cc1ccc2c(n1)C[C@H](C(C)(C)O)CC[C@H]2C | 107 | 101% | 94.4% | 97.1% | 114% | 101 | 93.4% | 100 | 104% | 104 | 99.4 | 107% | 91.8 | 91.8 | 94.4% | 104% | 98.9% | 94.4% | 101% | 106
Oc1ccc(Cc2ccc(O)c3ncccc23)c2cccnc12 | 23.5 | 9.66% (active) | -14.1% (active) | 5.46% (active) | 9.57% (active) | 27.5 | -20.5% (active) | 14.1 | -8.29% (active) | 17 | 13.1 | 57.6% | 12.9 | 15.9 | 6.14% (active) | 5.52% (active) | -47.3% (active) | 1.18% (active) | 16.7% | 30.3
CSc1nc(N)c2c(n1)NC(c1ccccc1)C1CCc3ccccc3C1=N2 (stereo not given) | 74.5 | 47.7% | 113% | 71.9% | 84.4% | 60.1 | 41.7% | 102 | 88.7% | 55.7 | 46.8 | 42.7% | 84 | 79 | 68.2% | 11.9% | 51% | 42.6% | 43.3% | 81.5
CC(=O)Oc1ccccc1C(=O)N(Cc1ccc2c(Cl)cc(Cl)c(O)c2n1)c1ccccc1 | 50.1 | 22.5% | 69.3% | 68.8% | 60.7% | 39.8 | 33.2% | 59 | 78.6% | 51 | 23.8 | 89.4% | 51.2 | 42 | 27.6% | 34% | 41.5% | 29.3% | 38.5% | 58.3
Nc1cc(-c2ccc(Cl)cc2)nn1-c1nc(-c2ccc(Br)cc2)cs1 | 108 | 105% | 86.7% | 97.3% | 103% | 106 | 96.6% | 97.9 | 92.1% | 96.1 | 98.3 | 92% | 89.4 | 91.4 | 95.2% | 91.5% | 100% | 91.1% | 102% | 95.3
O=c1ccc2nc(-c3ccccc3)nn(-c3ccccn3)c-2c1 | 105 | -24.3% (active) | 50.1% | 91.1% | 26.8% | 96.6 | 103% | 99.5 | 72.3% | 105 | 33.9 | -46.5% (active) | 106 | 102 | 94.4% | 83.5% | 76.6% | 93.4% | 49.6% | 87.2
CN1CCN(Cc2ccc(NC(=O)c3cncc(C#Cc4cnc(N)c5ncccc45)c3)cc2Cl)CC1 | 77.1 | -28.9% (active) | 54.2% | 16.2% | 21.8% | 98.7 | 101% | 83.1 | 89.7% | 84.4 | 63.8 | 52.4% | 105 | 106 | -64.6% (active) | 91.6% | 78.4% | 98.5% | 86.5% | 45.1
COc1ccc(CNc2c3ccccc3nc3ccccc23)cc1OC | 24.7 | 8.81% (active) | 7.92% (active) | 19.4% | 3.58% (active) | 39.6 | 18.1% | 15.4 | 22.1% | 17.7 | 10.3 | 4.44% (active) | 24.8 | 21.8 | 23.2% | 22% | 17.5% | 26.8% | -3.83% (active) | 35.2
C=CCn1c(SCC(=O)Nc2ccc(C(=O)/C=C/c3cc(OC)c(OC)c(OC)c3)cc2)nnc1-c1cc(-c2ccc(S(N)(=O)=O)cc2)nc2ccccc12 | 105 | 48.2% | 97.1% | 83.1% | 64.6% | 94.6 | 99% | 86.6 | 96.1% | 95.6 | 97.7 | 98.1% | 77.2 | 74.2 | 58.9% | 84.1% | 87.6% | 74.7% | 73% | 103
CC(=O)OCC(=O)O[C@@H]1C[C@]2(C(C)C)O[C@@]1(C)[C@@H]1CC[C@@H](C)[C@H]1[C@@H]2OC(=O)/C=C/c1ccccc1 | 101 | 67.5% | 101% | 82.9% | -2.3% (active) | 51.5 | 88.8% | 92.4 | 92.5% | 97.2 | 81.4 | 82.3% | 62.3 | 86.6 | 74.7% | 58.6% | 74.4% | 81% | 90.2% | 102
